# TWEAK-Fn14 inh – TWEAK-Fn14 signaling inhibition. TWEAK-stimulated Fn14 reporter cells, luciferase luminescence, 8 h. 2% of 360,000 active. inhibition, % at 10 µM. AID 1159606; in the data active = inhibition above about 50%
# TROY signal inh – inhibitors of TROY-dependent NF-kB signaling; Q293 LMP1-TROYcd NF-kB luciferase reporter, 4 h; inhibition, % at 10 µM; 0.98% of 360,000 active; AID 1347056;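 active = compounds whose plate-normalised and pattern-corrected inhibition of the luciferase reporter signal at the single screening dose is 50% or more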
# EWS-Fli inh – blocks EWS/Fli oncoprotein-driven transcription. 0.67% of 350,000 active. AID 651661. inhibition, % at 12.6 µM. A673 NR0B1-luciferase reporter, viability-normalised;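 active = mean inhibition of at least 50% after viability correction, with every replicate also passing that limit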;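 note: firefly luciferase signal divided by Alamar Blue viability fluorescence both relative to DMSO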
# LGR2 inh – inhibitors of bursicon-induced Drosophila LGR2 receptor cAMP signaling; 0.35% of 380,000 active; HEK293 LGR2, CRE-luciferase, bursicon-stimulated, 4 h; inhibition, % at 9.99 µM; AID 720647;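 active = drop in luminescence signal, shown as inhibition above about 50% in the replicate tests, limit read from the data, passing the limit was not always enough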;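 note: agonist challenge used bursicon conditioned medium at about half maximal strength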
# PAX8 inh HTS – PAX8 transcriptional activity inhibition. RMG-I TPO-luciferase reporter, SteadyGlo, 24 h. inhibition, % at 12.6 µM. 1.2% of 360,000 active;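 active = mean replicate inhibition at least 60% with every replicate also reaching 60%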;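 note: luciferase light reporting Pax8 driven TPO promoter activity; plate controls were median of neutral control wells for no effect and mitoxantrone controls for full effect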
# An asterisk follows results filed as active; ? = inconclusive; . = no result given. This is a sample that favours compounds with a hit; in the whole collection about 2.8% have one here.
SMILES,TWEAK-Fn14 inh,TROY signal inh,EWS-Fli inh,LGR2 inh,PAX8 inh HTS
CCN(c1ccccc1)S(=O)(=O)c1cc(C(=O)Nc2ccc(Br)cc2)ccc1F,78.4*,40.6,.,5.4,-31.7
O=C(Nc1ccc(Cl)cc1)N1C[C@H]2[C@@H](c3ccccc31)[C@@H](CO)N2C(=O)c1ccccn1,.,.,-14.6,-16.0,2.4
Nc1ccc(C(=O)Nc2cccc3ncccc23)cc1,6.4,-7.5,2.5,6.2,7.0
COc1cccc(C(=O)NCCC2=CCCCC2)c1,51.0*,-3.2,.,.,-105.8
O=C(Nc1nc2ccccc2s1)c1cccc(S(=O)(=O)N2CCc3ccccc32)c1,69.9*,20.4,-28.7,-26.1,4.1
C[C@H](CO)N1C[C@H](C)[C@H](CN(C)CC2CC2)Oc2cc(C#Cc3cccnc3)ccc2S1(=O)=O,.,.,6.1,-8.4,.
O=C(c1ccco1)N1CCN(C(=O)N2c3ccccc3Sc3ccccc32)CC1,32.5,22.3,54.3*,9.9,.
C[C@@H]1CN([C@@H](C)CO)S(=O)(=O)c2ccc(C#CCN(C)C)cc2O[C@H]1CN(C)C,.,.,-5.4,-2.8,.
C[C@@H]1CN([C@@H](C)CO)S(=O)(=O)c2ccc(/C=C/c3ccccc3)cc2O[C@H]1CN(C)C(=O)NC1CCCCC1,.,.,6.6,16.4,-4.0
Cc1noc(C)c1S(=O)(=O)Nc1ccc2c(c1)C(=O)N([C@@H](C)CO)C[C@@H](C)[C@@H](CN(C)C(=O)NC(C)C)OCCCC[C@@H](C)O2,.,.,-5.5,1.2,-3.2
CSCCC(Nc1ncnc2ccc(Br)cc12)C(=O)O (configuration not stated),25.4,21.4,.,-6.6,.
CCOC(=O)Nc1ccc2c(c1)N(C(=O)CCN(CC)CC)c1ccccc1CC2,5.5,7.3,14.9,2.8,39.8
CC(=O)c1cccc(NC(=O)CSc2nc(C3CC3)nc3ccccc23)c1,57.6*,39.8,16.2,14.5,34.6
COc1cc(-c2ccc3sc(-c4ccsc4)c(C#CCO)c3c2)cc(OC)c1OC,60.5*,42.2,22.2,14.5,31.7
COc1ccc(-n2nc([N+](=O)[O-])c(=NCCc3ccccc3)n2O)cc1,-6.4,-32.1,-9.6,-22.1,93.9*
O=C(N/N=C/c1ccc[nH]1)c1ccc(COc2cccc3cccnc23)cc1,84.5*,48.5,23.2,22.3,78.7*
CCS(=O)(=O)Nc1ccc2c(c1)C(=O)N(C)[C@H]1CC[C@H](CC(=O)NCCCN3CCOCC3)O[C@H]1CO2,.,.,9.5,-14.0,-10.4
CCCC(C)C(=O)Nc1ccc2c(c1)OCCO2 (configuration not stated),53.0*,36.7,.,.,.
O=C(Cn1ncc(Cl)c(Cl)c1=O)NCC1CCCCC1,96.6*,-0.5,?,.,1.4
COCC(=O)Nc1ccc2c(c1)C(=O)N(C)C[C@@H](OC)[C@@H](C)CN(Cc1ccccc1F)[C@H](C)CO2,.,.,2.8,0.7,2.1
O=C(CSc1ncnc2ccccc12)Nc1ccc2c(c1)OCCO2,-3.0,-18.2,-6.2,-13.2,-8.1
CN(C(=O)c1ccco1)c1nc(-c2ccccc2)cs1,-10.8,-21.9,-97.0,-11.2,-226.4
Cc1ccc(C(=O)Nc2ccc3c(c2)OCCO3)c(Cl)c1,89.5*,42.9,63.3*,82.4*,52.4
C[C@H]1CN([C@@H](C)CO)C(=O)Cc2cc(NS(=O)(=O)c3cccs3)ccc2O[C@H]1CN(C)C(=O)Nc1ccc(C(F)(F)F)cc1,.,.,-3.0,-7.9,-5.2
C[C@@H]1CCCCO[C@@H](CN(C)Cc2ccc(C(F)(F)F)cc2)[C@H](C)CN([C@H](C)CO)C(=O)c2cc(NS(=O)(=O)c3ccccc3)ccc2O1,.,.,13.4,18.2,92.0*
SMILES,TWEAK-Fn14 inh,TROY signal inh,EWS-Fli inh,LGR2 inh,PAX8 inh HTS
O=C1CC(Sc2nnc(-c3ccccc3)o2)C(=O)N1c1ccccc1 (configuration not stated),1.6,-9.1,.,.,71.8*
COc1cccc(/C=C/c2ccc3cccc(O)c3n2)c1,83.5*,50.2*,9.4,-67.7,14.0
CC1CCCCN1C(=O)CSc1nc(N)nc(N)n1 (configuration not stated),19.1,5.0,-0.4,16.6,-4.5
CN1CCN(C(=O)C[C@@H]2CC[C@@H]3[C@H](COC[C@H](O)CN3C(=O)C3CC3)O2)CC1,.,.,-29.0,-5.1,3.6
C[C@@H]1CN([C@@H](C)CO)C(=O)c2c(c3ccccc3n2C)-c2ccccc2CO[C@H]1CN(C)S(=O)(=O)c1cccc(F)c1,.,.,1.1,9.9,86.8*
CC(=O)N1c2ccc(S(=O)(=O)NCC3CCC(C(=O)Nc4cccc(C)n4)CC3)cc2CC1C (configuration not stated),58.8*,22.1,19.3,5.7,29.3
CC(CCc1ccccc1)NC(=O)c1ccc(C(=O)NC(C)CCc2ccccc2)cc1 (configuration not stated),31.1,14.6,.,.,80.8*
C/C=C/c1ccc2c(c1)O[C@@H](CN(C)Cc1ccc(C(=O)O)cc1)[C@@H](C)CN([C@H](C)CO)S2(=O)=O,.,.,9.8,6.8,-15.6
O=C(Nc1cccc2ncccc12)c1ccc2c(c1)OCCO2,82.9*,.,.,.,.
COc1ccc(O)c(C(c2c(C)[nH][nH]c2=O)c2c(C)[nH][nH]c2=O)c1,-6.9,9.9,10.1,13.7,96.7*
Cn1c(NCC(O)CO)nc2c1c(=O)n(Cc1ccc(Cl)c(Cl)c1)c(=O)n2C (configuration not stated),10.2,4.9,.,.,.
Cc1ccc2nc(NC(=O)c3ccco3)sc2c1,97.8*,61.9*,.,.,.
Clc1ccc2nc(N3CCCCC3)[nH]c2c1,27.4,-39.6,.,-10.4,.
CO[C@H](CN(C)S(=O)(=O)c1cn(C)cn1)[C@@H](C)CN(C(=O)Nc1ccc(C(F)(F)F)cc1)[C@H](C)CO,.,.,1.8,.,.
C[C@H]1CN([C@@H](C)CO)C(=O)Cc2cc(NC(=O)Nc3ccc4c(c3)OCO4)ccc2O[C@@H]1CN(C)Cc1ccc(Cl)c(Cl)c1,.,.,-8.8,0.5,-4.1
COCCn1c(C)cc(C(=O)CSc2nnc(C)s2)c1C,91.1*,12.8,.,.,75.4*
COC(=O)[C@H]1[C@H](CO)[C@H]2Cn3c(cccc3=O)[C@H]2N1C(=O)C1CCC1,.,.,3.3,9.3,.
Cc1ccc2cc(CN(Cc3ccco3)C(=O)c3ccccc3)c(=O)[nH]c2c1C,-10.9,-13.7,.,.,.
